From PubChem BioAssay
HTT aggregate = inhibitors of mutant huntingtin aggregate formation in PC12 cells. AID 1688. Potency, µM (highest dose often 46.1 µM), for the others: at the top dose activity change, negative = inhibition, hits mostly inhibitors. actives 1.1% (n = 220,000). PC12 HttQ103-GFP aggregates, Acumen cytometry, 40 h; further: potency means the concentration at half of the fitted maximal effect; on the % scale 0 is the no-effect control and ±100 the full control effect; nearly all actives have a fitted effect of over 60% in size
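PC12 cells with ecdysone-inducible HTT exon1 Q103-GFP, induced by 100 nM tebufenozide, given compounds in a concentration series. GFP aggregates (1–25 um, 6 SD above background) counted in lysates by laser-scanning cytometry, 488 nm excitation.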
GALK inhibitor = galactokinase (human) inhibition; actives 0.007% (n = 270,000); P51570; Potency, µM (top dose mostly 57.5 µM), for inactives: top-dose activity change, negative = inhibition, actives largely listed as inhibitors; AID 1868; Purified GALK, Kinase-Glo residual ATP luminescence; further: potency means the concentration at half of the fitted maximal effect; on the % scale 0 is the no-effect control and ±100 the full control effect
Target sequence (P51570 whole entry, looked up): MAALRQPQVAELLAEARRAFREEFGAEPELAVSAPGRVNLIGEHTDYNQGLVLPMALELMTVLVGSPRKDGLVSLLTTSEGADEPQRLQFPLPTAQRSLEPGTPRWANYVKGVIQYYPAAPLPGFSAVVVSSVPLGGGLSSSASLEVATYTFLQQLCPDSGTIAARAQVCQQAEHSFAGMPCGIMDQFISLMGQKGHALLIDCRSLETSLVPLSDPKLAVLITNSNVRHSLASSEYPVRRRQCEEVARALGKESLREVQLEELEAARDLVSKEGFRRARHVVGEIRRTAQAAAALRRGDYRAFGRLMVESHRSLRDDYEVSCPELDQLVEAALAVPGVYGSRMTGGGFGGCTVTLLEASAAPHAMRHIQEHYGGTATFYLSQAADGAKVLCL
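Compounds were pin-transferred into ATP buffer (35 uM final), then GALK plus galactose (5 nM, 100 uM final) was added. After 1 h at room temperature, Kinase-Glo Plus was added and luminescence read after 10 min.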
HTT cytoprotect = protects HTT-Q103 PC12 cells, measured by ATP; PC12 HTT-Q103 induced, cytoprotection, ATP luminescence, 40 h; Potency, µM (highest dose often 56.4 µM), without a hit: cytoprotection (ATP increase), usual class: activators; actives 0.14% (n = 230,000); AID 1471; further: potency means the concentration at half of the fitted maximal effect; % of control where 0% means no effect; nearly all actives have a fitted effect of over 45% in size
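Cells were plated at 1500 per well in phenol red-free DMEM with 5% equine and 5% calf serum. Tebufenozide (100 nM final) and compounds were added, then ATPlite reagent, and luminescence was read.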
PI4K2A inh = blocks human PI4K2A kinase activity; actives 0.13% (n = 420,000); Q9BTU6; activity change, negative = inhibition, % at 76.9 µM; purified PI4K2A, ADP-Glo luminescence, 1 h; stronger effect = lower value; in the data active means activity change below about -50%; inconclusive means mostly about -30% to -49%;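 further: -100% = wells without enzyme as full effect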
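Compounds are screened against recombinant PI4K2A using PI as substrate and ATP, the latter dispensed at 300 microM. Reactions run one hour at ambient temperature before ADP-Glo detection; full inhibition defined by wells lacking enzyme.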
An asterisk follows results filed as active; ? = inconclusive; / = no result shown; ! = not confirmed by another sample; [ ] = remark or other dose. The full list was thinned out, with hits kept by preference. Unless noted, the call rests on the fitted dose curve; in most records, active means well fitted curve in the direction sought with a large enough effect; inconclusive means small, poorly fitted or top-dose-only effect, or another doubt; inactive means no such curve, though single readings can be large; an effect the other way counts as inactive or inconclusive.

SMILES | HTT aggregate | GALK inhibitor | HTT cytoprotect | PI4K2A inh
O=C(O)c1ccc(/C=C2\SC(=Nc3ccccc3)N(c3ccccc3)C2=O)cc1 | -31.2% | -1.3% | 12.6µM* | 0.6
Fc1ccc(C2=Nc3cccc4cccc(c34)N2)cc1 | -15.0%[9.22 µM] | -0.8% | -26.7%[10 µM] | -4.6
CC1(C)C[C@](C)(C(=O)c2ccccc2)C=C1c1ccccc1 | / | / | 0.5% | /
Cc1ccccc1CN1C[C@@H]2C[C@@H](c3cnc(N4CCOCC4)s3)N3CCC[C@@]23C1=O | 2.51µM* | -2.8% | -68.6%[10 µM] | 1.2
CN1CCN(c2ccccc2NC(=O)Cc2cn(C)c3ccccc23)CC1 | 25.1µM* | 1.0% | -53.5% | 7.0
CCCS(=O)(=O)NCCc1csc(-c2cccnc2)n1 | / | / | -1.3% | /
CC(=O)NC(c1ccc(C)cc1)c1cc(Cl)c2cccnc2c1O (stereo unspecified) | / | 3.1% | / | 2.6
Cc1ccc(O)c(C(=O)c2cnn(C(=O)COc3ccc(Cl)cc3)c2)c1 | 5.62µM* | / | 2.5%[10 µM] | 0.3
CC(C)CCNC(=O)C1COC(O)(C(Cc2ccccc2)NC(=O)[C@@H](NC(=O)OCc2ccccc2)C(C)C)CN1 (stereo partly specified) | / | / | / | -5.6
CC1=NN(c2ccc(S(=O)(=O)O)cc2Cl)C(=O)C1 | -13.8%[9.22 µM] | 1.9% | 14.8%[10 µM] | -61.4*
C=CCNc1nc(NCC=C)nc(N2CCN(C(c3ccc(F)cc3)c3ccc(F)cc3)CC2)n1 | / | / | / | 0.3
N#C/C(=C/c1ccc(Sc2nc3ccccc3[nH]2)o1)c1ccccc1F | 11.2µM* | -1.9% | -33.7% | 0.8
Cc1cc(O)c(/C=N/OCc2ccc(Cl)cc2Cl)c(=O)o1 | -19.1% | -0.4% | / | -6.8
O=[N+]([O-])c1cc(S(=O)(=O)NCCCN2CCOCC2)ccc1Cl | -3.8% | 0.8% | 23.6%[10 µM] | 1.5
CN1CCN(C(=S)c2cn(Cc3ccccc3F)c3ccccc23)CC1 | -10.5% | 4.0% | ? | 1.2
CC(C)Cn1c(N)c(C(=O)COC(=O)c2ccc3c(c2)OCCO3)c(=O)n(C)c1=O | ? | 0.2% | -11.7% | 2.5
Cc1cccc(N2CCN(C(c3ccccc3)c3nnnn3C(C)(C)C)CC2)c1C (stereo unspecified) | ? | -1.5% | -2.0%[10 µM] | 3.8
O=C(CCl)Nc1cccc(S(=O)(=O)N2CCCCCC2)c1 | 10µM* | -1.6% | 30.7%[10 µM] | 5.1
O=C(Nc1ccc2c(c1)OCO2)Nc1ccc2c(c1)OCO2 | / | 1.3% | / | -0.8
C/C(=N\NC(=O)Cc1cccs1)c1ccco1 | / | / | / | -6.8
COC1=CC(=O)C[C@@H](C)[C@@]12Oc1c(Cl)c(OC)cc(OC)c1C2=O | / | / | -17.6% | /
CCCC1=[N+](CC(=O)c2ccccc2)CCn2c(C)ccc21 | ? | -2.4% | -42.9% | -1.3
CCc1ccc2[nH]c(=O)c(C3C(C#N)=C(N)Oc4c3ccc3cccnc43)cc2c1 (stereo unspecified) | ? | 0.5% | -46.3% | -2.8
COc1ccc(C(=O)Nc2noc3ccccc23)cc1 | / | / | / | -73.1*
Cn1ccnc1/C(=N\NC(=O)c1ccccc1)c1cccc([N+](=O)[O-])c1 | -8.1% | 10.3% | -7.0% | 0.0
SMILES | HTT aggregate | GALK inhibitor | HTT cytoprotect | PI4K2A inh
O=C(NCc1ccccn1)c1ccc(=O)oc1 | 2.82µM* | 8.2% | -79.4%[10 µM] | -4.8
CCOC(=O)Cc1nnc2c(Nc3ccc(Cl)cc3)nc3nonc3n12 | 17.8µM* | 0.8% | 7.5%[10 µM] | -2.3
COc1ccc(/C=N/Nc2ncc(Br)cn2)c(OC)c1 | ? | 4.7% | 3.55µM* | -0.7
O=C1CC(Sc2nnc(-c3ccccc3O)o2)C(=O)N1c1ccccc1 (stereo unspecified) | ? | -1.0% | -59.4% | -2.3
O=C(CCn1cnc2ccccc21)N/N=C/c1ccc(O)cc1 | 10.0% | 3.8% | 11.5%[10 µM] | 0.3
CN(CCC#N)C(=O)COC(=O)c1c2c(nc3ccccc13)/C(=C\c1ccco1)CC2 | / | / | / | -51.7*
O=C(O)CN1C(=O)C=CC1=O | / | / | / | -14.6
O=C(Nc1ccc(OC(F)F)c(Cl)c1)Nc1ccc2c(c1)OCO2 | 11.2µM* | -7.9% | -1.8%[10 µM] | -0.6
CCCCN(CCCC)S(=O)(=O)c1ccc(NC(=O)c2cccs2)cc1 | 12.6µM* | 3.7% | 9.3%[10 µM] | 4.0
Cc1sc2ncnc(NC3CCN(Cc4ccccc4)CC3)c2c1C | 7.08µM* | 0.8% | 2.1%[10 µM] | 4.7
CC1Cc2ccccc2N1c1ncnc2nc[nH]c12 (stereo unspecified) | 11.2µM* | 0.6% | 6.8% | 1.3
COc1cc(Br)c(C(=O)c2nccc3cc(OC)c(OC)cc23)cc1OC | / | -0.9% | / | -52.1*
CCn1ccc(NS(=O)(=O)c2ccc(N)cc2)nc1=O | / | / | / | 1.1
CC1(C)[C@@H](O)CC[C@@]2(C)[C@H]1CC[C@]1(C)[C@H]2C(=O)C=C2[C@@H]3C[C@@](C)(C(=O)O)CC[C@]3(C)CC[C@@]21C | / | / | -5.2% | /
Cc1cc(=O)[nH]c(N=N/C(=N/Nc2ccc(O)cc2)c2ccccc2)n1 | 1.58µM* | 6.7% | -90.4%[10 µM] | -24.9
c1ccc(CSc2nnc(NC3CCCCC3)s2)cc1 | / | / | / | 2.9
Cc1nc(NC(C)c2ccccc2)c2oc3ccccc3c2n1 (stereo unspecified) | 12.6µM* | -0.9% | -29.0% | 3.9
FC(F)(F)C1=Nc2cccc3cccc(c23)N1 | / | / | / | -64.3*
COc1cccc(Cn2cc(COC(=O)N3CCCC3)nn2)c1 | / | / | / | -5.3
O=S1(=O)c2c(cccc2N2CCC[C@H]2CO)O[C@@H]2CCN1C2 | / | / | / | -1.6
C/C=C(/C(=C/C)c1ccc(OC(C)=O)cc1)c1ccc(OC(C)=O)cc1 | / | / | / | -1.0
COc1ccc(CCC(C)Nc2ccc(F)c(F)c2)cc1 (stereo unspecified) | 11.2µM* | / | 3.2%[10 µM] | -4.7
COC(=O)c1c[nH]n2c(=O)c(Cc3ccc(F)cc3Cl)c(C)nc12 | 17.8µM* | -0.9% | -10.5%[0.074 µM] | 1.9
CC(=O)N[C@@H](CO)C(=O)N[C@@H](CC(=O)O)C(=O)N[C@@H](CCCCN)C(=O)N1CCC[C@H]1C(=O)O | / | / | / | 4.1
Cc1[nH]n(-c2cccc3ccccc23)c(=O)c1/C=N/NC(=O)c1cccc([N+](=O)[O-])c1 | 10µM* | -0.3% | 7.1%[10 µM] | -9.8
SMILES | HTT aggregate | GALK inhibitor | HTT cytoprotect | PI4K2A inh
COC(=O)c1c[nH]n2c(=O)c(Cl)c(C)nc12 | -1.6% | / | / | -7.7
CC(=O)c1c(O)c(C)c(O)c2c1OC1=CC(=O)[C@H](C(C)=O)C(=O)[C@]12C | / | / | -2.7% | /
Cc1ccc(/C=C/c2nc3ccccc3n2S(=O)(=O)c2ccc(Br)cc2)cc1 | / | / | / | -63.5*
CCCCC/C(C=O)=C\c1ccccc1 | / | / | / | 2.2
O=C(NCCc1ccc(Cl)cc1)Nc1cccc(Cl)c1 | 8.91µM* | -4.6% | -83.1% | 0.8
COc1ccc2[nH]c(=O)c(CN(CC3CCCO3)C(=O)Nc3ccc(F)cc3)cc2c1 (stereo unspecified) | 11.2µM* | 1.4% | 5.3%[10 µM] | 1.8
CCOC(=O)CSc1nc2cc(C(=O)N3CCC(C(N)=O)CC3)ccc2c(=O)n1-c1ccccc1 | 2.82µM* | 0.3% | -16.7% | 1.0
